# About 83,000 compounds went through this panel and 20% of them were active in at least one assay; those are over-represented in the sample as a whole.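 Note: values are percent growth. 100 is the growth of untreated cells, values between 100 and 0 indicate rising inhibition; between -100 and 0 indicates cell death.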 A number with no mark means an inactive call. Active and inactive are the calls of the source. The calls were made as follows: active = growth percent below 10; inactive = the rest.
# Experiments:
# Test in all cases: NCI-60 one-dose screen, 48 h (100 = growth as untreated, 0 = no growth, -100 = all killed)
# Conditions in all cases: 10 µM unless noted
# HCT-15 colon = test system: HCT-15 colon
# HT29 colon = test system: HT29 colon
# SNB-75 CNS = test system: SNB-75 CNS
# SNB-19 CNS = test system: SNB-19 CNS
# U251 CNS = test system: U251 CNS
# PC-3 prostate = test system: PC-3 prostate
# SK-MEL-5 melanoma = test system: SK-MEL-5 melanoma
# UACC-62 melanoma = test system: UACC-62 melanoma
# LOX IMVI melanoma = test system: LOX IMVI melanoma
# SK-MEL-28 melanoma = test system: SK-MEL-28 melanoma
SMILES,growth (HCT-15 colon),growth (HT29 colon),growth (SNB-75 CNS),growth (SNB-19 CNS),growth (U251 CNS),growth (PC-3 prostate),growth (SK-MEL-5 melanoma),growth (UACC-62 melanoma),growth (LOX IMVI melanoma),growth (SK-MEL-28 melanoma)
CN(C)c1cnccn1,87.6%,104%,96.6%,101%,78.4%,88.6%,96.1%,98.6%,84.3%,103%
O=C(NCCN1CCC(O)CC1)c1cc2c(o1)C(=O)c1ccccc1C2=O,-80.8% (active),-5.34% (active),-98.5% (active),-98.1% (active),-88.1% (active),-28.4% (active),-99.2% (active),-89.4% (active),-89.3% (active),-74.3% (active)
O=C(c1ccccc1)c1ccc(N2C(=O)C3C4c5ccccc5C(/C=C/C(=O)c5ccccn5)(c5ccccc54)C3C2=O)cc1 (configuration not stated),-21.7% (active),9.38% (active),46.7%,28.2%,2.15% (active),28.4%,49.7%,21%,-76.6% (active),13.4%
N#C/C(=C\c1ccc(Br)cc1)n1nnc2ccccc21,2.5% (active),3.79% (active),24.8%,29%,-35.7% (active),12.7%,6.25% (active),14%,-75% (active),6.49% (active)
O=c1cc(-c2ccc(OCc3ccccc3)cc2)oc2c(I)c(OCc3ccccc3)cc(OCc3ccccc3)c12,104%,105%,79.7%,104%,90.1%,94.7%,85.1%,90.3%,101%,107%
CCn1c(Sc2nnc(NC(=O)CSC(=S)N3CCCCC3)s2)nc2c1c(=O)n(C)c(=O)n2C,49%,41.3%,88.7%,87.5%,96.2%,79.2%,85.4%,60.8%,81.5%,78.1%
COc1ccc(OC)c(Nc2nc3nonc3nc2Nc2cc(OC)ccc2OC)c1,73.5%,42.6%,18.7%,76.1%,11.5%,79.4%,12%,47%,34.3%,58.1%
COc1cc2nc(Nc3ccc(F)cc3)nc(N)c2cc1OC,94.7%,81%,103%,92.6%,94%,84.1%,90.5%,94%,101%,105%
COC(=O)CCCNC(=O)C(=O)c1c(O)c(O)c(C(C)C)c2cc(C)c(-c3c(C)cc4c(C(C)C)c(O)c(O)c(C(=O)C(=O)NCCCC(=O)OC)c4c3O)c(O)c12,1.55% (active),-22.9% (active),49.6%,22.5%,-62.4% (active),21.4%,-68.8% (active),-35.6% (active),-85.6% (active),23.5%
CC(C)(C)Nc1c(-c2c3ccccc3cc3ccccc23)nc2ccccn12,79.7%,55.3%,64%,74.1%,68.2%,37.9%,84%,50.6%,85.9%,82.2%
CC(=O)OCCc1ccccc1,107%,107%,74.4%,102%,100%,99.2%,105%,100%,101%,111%
CC(C)(C)CC(C)(C)Nc1c(-c2ccc(-c3ccccc3)cc2)nc2cnccn12,84.5%,30.5%,88.7%,94.3%,59.7%,65.4%,101%,75.9%,97.2%,100%
CCOC(=O)c1c(C)nc2c(c1N)/C(=C/c1cc(OC)c(OC)c(OC)c1)C(=O)N2c1ccc(OC)cc1,31.3%,26.2%,73.9%,47.9%,43.6%,50.1%,69.5%,67.3%,14.6%,70.2%
CS(=O)(=O)c1ccc(-c2[nH]c3ccc(F)cc3c2/C=N/O)cc1,98.4%,93.7%,69.2%,103%,91.2%,79.4%,103%,91.2%,95.3%,108%
O=C(CC1Sc2ccccc2NC1=O)NNc1ccc(F)cc1 (configuration not stated),60.5%,98.5%,73.3%,84.5%,85.2%,52.5%,106%,40%,18.5%,123%
N=C(N)c1ccc(-c2ccc(-c3ccc(Cl)c(Cl)c3)o2)cc1,-55.7% (active),-20.3% (active),78.6%,25.4%,-36.9% (active),47.4%,83.5%,93.5%,-96% (active),59.7%
O=C(NCc1cn(Cc2cccc(Oc3ccccc3)c2)nn1)c1cccnc1NCc1ccc(Cl)cc1,21.7%,9.24% (active),11%,41.3%,21.2%,10%,11.3%,27.8%,39.4%,29.5%
CCOc1cc(N)ccc1C(=O)NCCCN(CC)CC,106%,102%,85%,102%,104%,101%,100%,95.5%,100%,97.5%
CC12CC(C#N)CCC1O2 (configuration not stated),118%,109%,100%,111%,103%,101%,111%,109%,108%,109%
O=[N+]([O-])c1ccc2[nH]cc(-c3c4ccsc4cc4[nH]c5ccc([N+](=O)[O-])cc5c34)c2c1,11.3%,-14.5% (active),-24.3% (active),13.4%,6.49% (active),9.2% (active),-7.86% (active),14.5%,0.522% (active),27.1%
COc1ccc(OC)c(C(=O)Nc2cccc(-c3cc(=O)c4ccccc4o3)c2)c1,93.4%,91.3%,64.4%,70.7%,93.8%,92.8%,–,87.1%,97.4%,104%
Cc1cnc(Nc2ccc(OCCN3CCCC3)cc2)nc1NCc1ccco1,74.6%,50.7%,33.3%,94.4%,65.8%,72%,81.7%,86.9%,–,103%
Cn1c(NCCc2ccc(O)c(O)c2)nc2c1c(=O)n(Cc1ccc(Cl)cc1)c(=O)n2C,40.7%,101%,57.1%,93%,104%,60%,75.3%,82.7%,–,86%
COc1ccc(/C=C(\C#N)n2nnc3ccccc32)cc1,8.56% (active),11%,-31.7% (active),23%,17.6%,15.8%,6.7% (active),21.4%,2.08% (active),36.2%
Nc1c(C(=O)c2ccccc2)nnc2ncnn12,111%,100%,96.9%,105%,95.8%,97.9%,98.6%,99.7%,101%,133%
O=C(/C=C/C12c3ccccc3C(c3ccccc31)C1C(=O)N(c3ccccc3)C(=O)C12)c1ccc(Cl)cc1 (configuration not stated),-0.519% (active),8.4% (active),72.1%,39.4%,19.8%,22.3%,-55.2% (active),5.42% (active),-81.1% (active),4.17% (active)

# From PubChem BioAssay (NCI)
